Data taken from PubChem BioAssay (NCATS).
Inconclusive results are not listed. Values without a mark were called inactive. Activity calls are given as the source filed them. The call rests on the fitted dose curve; in most records, active means well fitted curve in the direction sought with a large enough effect; inconclusive means small, poorly fitted or top-dose-only effect, or another doubt; inactive means no such curve, though single readings can be large; an effect the other way counts as inactive or inconclusive.

Key:
[1] = molecular target: Aldehyde dehydrogenase, mitochondrial (Homo sapiens) (UniProt P05091); assay: qHTS for Inhibitors of the Aldehyde Dehydrogenase Family (ALDH2) Primary screen (AID 2061308);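 further: plate controls were vehicle for no effect and reference inhibitor for full effect; nearly all actives have a fitted effect of over 55% in size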
[2] = molecular target: Retinaldehyde dehydrogenase 3 (Homo sapiens) (UniProt P47895); assay: qHTS for Inhibitors of the Aldehyde Dehydrogenase Family (ALDH1A3) Primary screen (AID 2061315);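 further: plate controls were DMSO vehicle for no effect and reference inhibitor for full effect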
[3] = BET inhibitor-based combinations targeting novel dependencies in MECOM-rearranged (r) AML: SET-2 cell line (AID 2202231); conditions: SET-2 AML cells viability, CellTiter-Glo luminescence, 48 h; viability: stronger effect = lower value, concentration not given here; further: nearly all actives have a fitted effect of over 35% in size; further: potency means the concentration at half of the fitted maximal effect;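 on viability: plate controls were DMSO treated cells for no effect and wells without cells for full effect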
How it was run: (§1)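 Here, 11-point titrations of each agent were applied to 500 seeded cells and incubated 48 hr; CellTiter-Glo signal, scaled against DMSO and empty wells, was integrated as AUC, then Z-scored within the individual line.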

[4] = BET inhibitor-based combinations targeting novel dependencies in MECOM-rearranged (r) AML: OCI-AML3 cell line (AID 2202232); conditions: Potency: OCI-AML3 viability; further: nearly all actives have a fitted effect of over 35% in size; further: potency means the concentration at half of the fitted maximal effect
How it was run: as §1

[5] = BET inhibitor-based combinations targeting novel dependencies in MECOM-rearranged (r) AML: MV-4-11 cell line (AID 2202233); further: potency means the concentration at half of the fitted maximal effect; nearly all actives have a fitted effect of over 45% in size
How it was run: (§2)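 Normalized to DMSO and empty-well controls, the luminescence data from CellTiter-Glo after 48 hr drug exposure were fitted across 11 concentrations. Reported metrics are area under the dose-response curve and its Z-transformed form.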

[6] = BET inhibitor-based combinations targeting novel dependencies in MECOM-rearranged (r) AML: AML-191 cell line (AID 2202236; further: nearly all actives have a fitted effect of over 35% in size; further: potency means the concentration at half of the fitted maximal effect)
How it was run: as §1

[7] = BET inhibitor-based combinations targeting novel dependencies in MECOM-rearranged (r) AML: AML-194 cell line (AID 2202237; further: nearly all actives have a fitted effect of over 40% in size; further: potency means the concentration at half of the fitted maximal effect)
How it was run: as §1

[8] = BET inhibitor-based combinations targeting novel dependencies in MECOM-rearranged (r) AML: UCSD-AML1 cell line (AID 2202235); further: nearly all actives have a fitted effect of over 40% in size; further: potency means the concentration at half of the fitted maximal effect
How it was run: as §2

[9] = BET inhibitor-based combinations targeting novel dependencies in MECOM-rearranged (r) AML: HNT-34 cell line (AID 2202234); further: potency means the concentration at half of the fitted maximal effect; nearly all actives have a fitted effect of over 35% in size
How it was run: as §2

| SMILES | Potency [1] | Potency [2] | Potency [3] | Potency [4] | Potency [5] | Potency [6] | Potency [7] | viability [3] [%] | Potency [8] | Potency [9] |
| --- | --- | --- | --- | --- | --- | --- | --- | --- | --- | --- |
| Cc1nnc(C[C@@H]2C=C(c3ccc(Cl)cc3)c3ccccc3-n3c(C)nnc32)o1 | inactive | inactive | 0.662 µM (active) | 0.332 µM (active) | 0.235 µM (active) | 3.32 µM (active) | 5.25 µM (active) | – | – | – |
| CCn1c(N)c(C(=O)NC)c(=O)c2ccc(C#CC(C)(O)COC)nc21 (stereo not drawn) | inactive | inactive | – | – | 5.25 µM (active) | 23.5 µM (active) | inactive | 91.1 | inactive | – |
| CN1CCN(C2CCC(n3cc(-c4ccc(Oc5ccccc5)cc4)c4c(N)ncnc43)CC2)CC1 (stereo not drawn) | inactive | inactive | 20.9 µM (active) | 13.2 µM (active) | 0.235 µM (active) | 9.34 µM (active) | 8.33 µM (active) | – | 7.42 µM (active) | – |
| CCn1c(=O)c(-c2ccc(-c3cncs3)cc2Cl)cc2cnc(Nc3ccc(N4CCN(C)CC4)cc3)nc21 | inactive | inactive | – | – | 1.86 µM (active) | – | – | 104 | – | – |
| O=C(O)C1(Cc2cccc(Nc3nccs3)n2)CCC(Oc2cccc(Cl)c2F)CC1 (stereo not drawn) | inactive | inactive | – | 0.662 µM (active) | 1.32 µM (active) | – | – | – | – | 0.468 µM (active) |
| C[C@@H]1CC(=O)Nc2cccc(-c3cnn(C(C)(C)C)c3)c2N1 | inactive | inactive | – | 18.6 µM (active) | 16.6 µM (active) | 16.6 µM (active) | – | – | 14.8 µM (active) | – |
| C=CC(=O)N1CCC[C@@H](n2nc(-c3ccc(Oc4ccccc4)cc3)c3c(N)ncnc32)C1 | inactive | inactive | – | inactive | – | – | – | – | – | 5.9 µM (active) |
| O=C(Nc1cccnc1)c1cc(-c2ccnc(F)c2)ccc1OCc1ccccc1 | inactive | inactive | – | – | 3.72 µM (active) | inactive | inactive | 121 | inactive | – |
